Measured values from the supplement of paper PMC10849652.
Of roughly 8,800 targets only a part is listed; those with a hit were picked by preference. About 0.5% of all pairs of compound and target were hits.

How the values were obtained:
Test in all cases: log2 fold change, soluble protein after heating vs DMSO (PISA); higher = thermal stabilisation; K562 lysate, 10 uM; active = over 0.2 and 3.5 SD of the protein, either way, in both replicates (recomputed)
[1] = compound: C1=CC=C(C=C1)[C@H](COC2=CC3=C(C=C2)NC(=O)N3)NC(=O)C4=CC=CN(C4=O)CC5=CC(=C(C=C5)F)F
Procedure, shortened: (§1)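 To prepare the extract, K562 pellets were dounce-homogenised in PBS pH 7.4 with 1 mM MgCl2, giving crude material at 1 mg/mL protein. This was treated with 10 μM compound for 30 min, then heated in aliquots for 3 min over 48°C-58°C before pooling and addition of NP-40 to 0.5% at 4°C. Centrifugation at 21,000xg for 90 min left soluble protein in the supernatant, which TMTpro 16plex LC-MS/MS quantified with equalised channel sums. Results are log-two fold changes in thermal stability compared with solvent controls, from duplicates.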

[2] = compound: CC1=C(SC2=C1C(=N[C@H](C3=NN=C(N32)C)CC(=O)N)C4=CC=C(C=C4)Cl)C
Procedure, shortened: as §1

[3] = compound: CC1=C2C(=CC=C1)N=C(N(C2=O)C3=CC=CC=C3C)CN4C=NC5=C(N=CN=C54)N
Procedure, shortened: as §1

[4] = compound: Cc1sc2c(c1C)C(c1ccc(Cl)cc1)=N[C@@H](CC(=O)OC(C)(C)C)c1nnc(C)n1-2
Procedure, shortened: as §1

[5] = compound: c1ccc([C@@H]2C[C@H]2NC2CCNCC2)cc1
Procedure, shortened: as §1

Measured: log2 fold change

DOK1 (UniProt Q99704)
Chain of UniProt Q99704 (Q99704 whole entry, looked up): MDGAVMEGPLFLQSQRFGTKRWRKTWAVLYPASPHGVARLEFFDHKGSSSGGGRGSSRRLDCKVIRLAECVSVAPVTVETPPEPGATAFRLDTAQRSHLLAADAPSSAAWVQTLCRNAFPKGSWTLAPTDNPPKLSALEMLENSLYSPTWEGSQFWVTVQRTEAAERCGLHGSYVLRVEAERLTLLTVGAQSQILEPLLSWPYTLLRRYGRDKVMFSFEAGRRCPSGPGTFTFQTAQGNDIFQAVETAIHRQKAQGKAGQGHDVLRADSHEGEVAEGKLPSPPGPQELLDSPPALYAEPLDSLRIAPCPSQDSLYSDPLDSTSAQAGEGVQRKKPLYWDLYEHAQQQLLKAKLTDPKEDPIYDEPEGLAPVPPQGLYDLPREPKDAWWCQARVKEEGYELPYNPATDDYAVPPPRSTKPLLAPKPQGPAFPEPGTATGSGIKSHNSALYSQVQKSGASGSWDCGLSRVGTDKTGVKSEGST
inactive: [1] 0.048 | [2] -0.024 | [3] -0.005 | [4] 0.064 | [5] -0.036

CSNK2B (UniProt P67870)
Chain of UniProt P67870 (P67870 whole entry, looked up): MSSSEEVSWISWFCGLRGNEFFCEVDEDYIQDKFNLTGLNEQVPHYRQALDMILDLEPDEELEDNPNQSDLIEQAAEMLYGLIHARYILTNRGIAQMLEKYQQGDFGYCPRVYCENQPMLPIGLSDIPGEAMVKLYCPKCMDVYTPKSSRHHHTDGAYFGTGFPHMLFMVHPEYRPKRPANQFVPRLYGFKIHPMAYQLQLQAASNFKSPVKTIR
inactive: [1] -0.02 | [2] 0.024 | [3] -0.068 | [4] 0.03 | [5] -0.016

CSK (UniProt P41240)
Chain of UniProt P41240 (P41240 whole entry, looked up): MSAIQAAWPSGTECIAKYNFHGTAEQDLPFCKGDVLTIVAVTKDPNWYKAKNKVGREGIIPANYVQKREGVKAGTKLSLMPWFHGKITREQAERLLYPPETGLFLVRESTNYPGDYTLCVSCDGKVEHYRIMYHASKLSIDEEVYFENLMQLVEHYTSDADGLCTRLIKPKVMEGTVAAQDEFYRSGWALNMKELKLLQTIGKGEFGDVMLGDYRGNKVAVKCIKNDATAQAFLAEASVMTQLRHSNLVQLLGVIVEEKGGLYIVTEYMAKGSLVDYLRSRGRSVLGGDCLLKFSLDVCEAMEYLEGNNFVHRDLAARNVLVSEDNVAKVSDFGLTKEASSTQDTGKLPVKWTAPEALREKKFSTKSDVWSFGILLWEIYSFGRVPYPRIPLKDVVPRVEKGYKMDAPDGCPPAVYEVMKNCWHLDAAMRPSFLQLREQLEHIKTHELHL
inactive: [1] -0.039 | [2] -0.049 | [3] -0.019 | [4] -0.057 | [5] -0.037

DICER1 (UniProt Q9UPY3)
Chain of UniProt Q9UPY3 (Q9UPY3 whole entry, looked up): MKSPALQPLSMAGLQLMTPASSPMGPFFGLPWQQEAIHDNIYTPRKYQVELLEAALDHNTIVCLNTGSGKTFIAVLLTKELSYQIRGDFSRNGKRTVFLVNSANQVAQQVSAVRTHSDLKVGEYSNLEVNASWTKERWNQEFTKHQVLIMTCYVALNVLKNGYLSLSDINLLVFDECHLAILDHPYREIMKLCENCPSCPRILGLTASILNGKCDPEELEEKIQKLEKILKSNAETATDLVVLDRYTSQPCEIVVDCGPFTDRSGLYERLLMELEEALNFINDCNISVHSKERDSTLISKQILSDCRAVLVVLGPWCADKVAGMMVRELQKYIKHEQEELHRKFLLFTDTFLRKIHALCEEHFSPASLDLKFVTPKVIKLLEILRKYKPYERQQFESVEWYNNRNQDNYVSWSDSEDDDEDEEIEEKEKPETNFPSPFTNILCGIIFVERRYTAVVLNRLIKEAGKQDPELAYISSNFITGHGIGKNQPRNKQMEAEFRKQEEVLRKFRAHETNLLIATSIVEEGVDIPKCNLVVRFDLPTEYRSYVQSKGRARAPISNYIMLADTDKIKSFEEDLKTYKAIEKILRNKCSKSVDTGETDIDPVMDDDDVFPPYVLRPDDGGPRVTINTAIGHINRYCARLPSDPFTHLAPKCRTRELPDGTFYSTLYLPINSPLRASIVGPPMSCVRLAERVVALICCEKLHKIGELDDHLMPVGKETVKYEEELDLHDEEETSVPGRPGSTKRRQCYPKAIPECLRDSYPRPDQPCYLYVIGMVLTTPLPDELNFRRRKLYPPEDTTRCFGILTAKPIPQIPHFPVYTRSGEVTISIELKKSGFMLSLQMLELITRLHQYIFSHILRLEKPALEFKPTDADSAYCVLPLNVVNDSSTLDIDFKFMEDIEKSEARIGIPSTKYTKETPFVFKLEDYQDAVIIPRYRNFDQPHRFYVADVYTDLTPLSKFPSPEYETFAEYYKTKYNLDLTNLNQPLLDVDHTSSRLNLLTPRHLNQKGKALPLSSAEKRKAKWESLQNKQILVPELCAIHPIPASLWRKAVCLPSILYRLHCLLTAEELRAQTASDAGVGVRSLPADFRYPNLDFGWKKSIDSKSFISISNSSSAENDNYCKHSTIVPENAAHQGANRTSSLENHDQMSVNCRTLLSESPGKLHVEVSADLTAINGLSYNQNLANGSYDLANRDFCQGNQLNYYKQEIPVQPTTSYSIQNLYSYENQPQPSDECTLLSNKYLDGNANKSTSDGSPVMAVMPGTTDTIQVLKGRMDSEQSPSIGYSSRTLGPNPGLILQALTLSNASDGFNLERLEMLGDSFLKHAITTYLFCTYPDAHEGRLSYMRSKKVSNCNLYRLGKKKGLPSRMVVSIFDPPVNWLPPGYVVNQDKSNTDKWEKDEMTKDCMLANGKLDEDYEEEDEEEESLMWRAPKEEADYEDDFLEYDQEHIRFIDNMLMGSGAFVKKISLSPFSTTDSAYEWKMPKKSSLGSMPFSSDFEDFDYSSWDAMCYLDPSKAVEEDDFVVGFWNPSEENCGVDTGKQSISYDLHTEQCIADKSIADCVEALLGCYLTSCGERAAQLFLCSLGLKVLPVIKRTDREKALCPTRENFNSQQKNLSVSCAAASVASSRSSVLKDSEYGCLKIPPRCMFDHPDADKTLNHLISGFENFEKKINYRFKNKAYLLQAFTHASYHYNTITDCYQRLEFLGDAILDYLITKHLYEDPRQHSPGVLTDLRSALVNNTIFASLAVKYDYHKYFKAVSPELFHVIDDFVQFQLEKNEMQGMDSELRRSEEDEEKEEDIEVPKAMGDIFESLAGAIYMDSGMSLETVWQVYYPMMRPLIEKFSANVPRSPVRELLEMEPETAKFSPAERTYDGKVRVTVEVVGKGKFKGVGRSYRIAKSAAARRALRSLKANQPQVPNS
inactive: [1] 0.028 | [2] 0.006 | [3] 0.045 | [4] 0.029 | [5] -0.038

DENND1B (UniProt Q6P3S1)
Chain of UniProt Q6P3S1 (Q6P3S1 whole entry, looked up): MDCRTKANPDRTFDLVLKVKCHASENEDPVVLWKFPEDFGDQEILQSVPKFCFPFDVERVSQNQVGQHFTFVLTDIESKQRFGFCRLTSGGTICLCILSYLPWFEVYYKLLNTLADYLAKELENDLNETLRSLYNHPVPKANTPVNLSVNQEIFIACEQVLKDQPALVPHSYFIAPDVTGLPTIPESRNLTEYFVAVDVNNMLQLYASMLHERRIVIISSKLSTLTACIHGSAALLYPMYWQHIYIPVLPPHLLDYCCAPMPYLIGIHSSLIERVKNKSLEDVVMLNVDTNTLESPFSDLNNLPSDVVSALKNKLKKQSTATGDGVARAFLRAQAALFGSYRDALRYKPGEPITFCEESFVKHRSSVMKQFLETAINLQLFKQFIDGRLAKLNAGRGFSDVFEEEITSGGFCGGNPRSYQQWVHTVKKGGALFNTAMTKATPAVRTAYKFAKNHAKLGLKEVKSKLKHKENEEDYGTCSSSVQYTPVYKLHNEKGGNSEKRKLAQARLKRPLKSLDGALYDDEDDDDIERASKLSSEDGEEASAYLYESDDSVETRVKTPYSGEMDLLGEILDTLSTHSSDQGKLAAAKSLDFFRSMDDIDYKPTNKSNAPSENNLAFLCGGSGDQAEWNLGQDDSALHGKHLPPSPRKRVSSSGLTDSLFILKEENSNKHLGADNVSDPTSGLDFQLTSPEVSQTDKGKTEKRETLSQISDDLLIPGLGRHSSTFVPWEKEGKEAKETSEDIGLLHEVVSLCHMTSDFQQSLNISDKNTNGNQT
inactive: [1] 0.154 | [2] -0.205 | [3] -0.062 | [4] -0.182 | [5] 0.014

DOCK7 (UniProt Q96N67)
inactive: [1] 0.071 | [2] 0.095 | [3] -0.017 | [4] -0.011 | [5] 0.012

CXorf38 (UniProt Q8TB03)
Chain of UniProt Q8TB03 (Q8TB03 whole entry, looked up): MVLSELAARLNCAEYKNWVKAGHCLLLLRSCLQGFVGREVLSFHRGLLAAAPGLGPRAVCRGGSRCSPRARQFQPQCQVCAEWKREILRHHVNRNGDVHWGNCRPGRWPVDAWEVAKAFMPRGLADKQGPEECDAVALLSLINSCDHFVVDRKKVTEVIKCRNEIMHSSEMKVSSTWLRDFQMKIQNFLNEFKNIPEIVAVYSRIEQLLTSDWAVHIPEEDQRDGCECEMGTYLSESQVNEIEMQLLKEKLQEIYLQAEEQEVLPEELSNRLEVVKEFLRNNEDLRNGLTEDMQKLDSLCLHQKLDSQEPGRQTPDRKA
inactive: [1] 0.021 | [2] 0.007 | [3] -0.021 | [4] -0.004 | [5] 0.031

CSNK1A1 (UniProt P48729)
Chain of UniProt P48729 (P48729 whole entry, looked up): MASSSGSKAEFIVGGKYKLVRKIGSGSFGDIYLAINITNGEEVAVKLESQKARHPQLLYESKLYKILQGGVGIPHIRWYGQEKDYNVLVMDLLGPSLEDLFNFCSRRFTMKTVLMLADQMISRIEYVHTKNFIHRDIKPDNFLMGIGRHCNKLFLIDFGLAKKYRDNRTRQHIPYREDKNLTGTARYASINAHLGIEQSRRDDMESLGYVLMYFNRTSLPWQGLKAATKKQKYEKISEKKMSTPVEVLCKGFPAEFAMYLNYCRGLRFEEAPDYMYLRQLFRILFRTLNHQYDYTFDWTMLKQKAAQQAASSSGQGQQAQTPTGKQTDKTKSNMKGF
inactive: [1] -0.027 | [2] 0.007 | [3] -0.033 | [4] 0.025 | [5] -0.044

CYP51A1 (UniProt Q16850)
Chain of UniProt Q16850 (Q16850 whole entry, looked up): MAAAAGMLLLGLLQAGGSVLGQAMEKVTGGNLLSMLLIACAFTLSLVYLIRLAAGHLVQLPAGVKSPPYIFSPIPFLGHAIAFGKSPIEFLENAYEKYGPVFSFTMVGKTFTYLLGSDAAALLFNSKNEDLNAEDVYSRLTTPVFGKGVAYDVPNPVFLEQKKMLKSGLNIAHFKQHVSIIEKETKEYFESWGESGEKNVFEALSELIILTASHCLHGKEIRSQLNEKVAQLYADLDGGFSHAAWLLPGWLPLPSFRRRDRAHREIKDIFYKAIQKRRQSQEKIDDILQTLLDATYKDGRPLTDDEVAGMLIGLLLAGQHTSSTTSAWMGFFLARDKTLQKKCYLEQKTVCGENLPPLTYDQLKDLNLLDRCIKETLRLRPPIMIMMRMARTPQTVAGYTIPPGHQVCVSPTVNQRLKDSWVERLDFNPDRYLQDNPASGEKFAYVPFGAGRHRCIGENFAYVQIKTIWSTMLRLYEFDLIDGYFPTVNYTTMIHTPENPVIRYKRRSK
inactive: [1] 0.028 | [2] -0.105 | [3] -0.058 | [4] -0.028 | [5] -0.007
